Assay results: ChEMBL document CHEMBL1961873, “Compounds: GSK PKIS; Assays: Nanosyn kinase panel” (2012)

Biological target: Casein kinase I isoform gamma-3 (Homo sapiens) (UniProt Q9Y6M4)
Details: at 0.1 µM
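Note: reported value is the mean percent inhibition of the kinase.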

Chain of Casein kinase I isoform gamma-3 (Homo sapiens) (Q9Y6M4 whole entry, looked up, canonical isoform): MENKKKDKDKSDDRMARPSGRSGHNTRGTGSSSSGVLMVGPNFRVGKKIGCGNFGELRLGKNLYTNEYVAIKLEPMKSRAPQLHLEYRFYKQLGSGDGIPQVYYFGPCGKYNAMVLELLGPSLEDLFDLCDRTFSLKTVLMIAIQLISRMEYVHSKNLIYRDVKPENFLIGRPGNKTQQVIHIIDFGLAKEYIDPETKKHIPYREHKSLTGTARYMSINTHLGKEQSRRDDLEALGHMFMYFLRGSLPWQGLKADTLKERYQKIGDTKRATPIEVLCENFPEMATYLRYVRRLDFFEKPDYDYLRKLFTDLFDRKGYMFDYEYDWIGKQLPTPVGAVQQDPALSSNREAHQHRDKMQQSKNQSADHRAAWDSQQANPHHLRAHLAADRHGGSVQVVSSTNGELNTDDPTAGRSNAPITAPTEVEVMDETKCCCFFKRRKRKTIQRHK

Q: How did the inhibition turn out when `CC1=C(C(=O)Nc2cc(Cl)c3[nH]ncc3c2)C(c2ccc(C(F)(F)F)cc2)CC(=O)N1` (centres undefined) was run?
A: The inhibition was 1.59%.

Q: Which inhibition does the source give for `c1cc(-c2cnn3nc(N4CCOCC4)ccc23)nc(NC2CC2)n1` here?
A: Its inhibition is 2.89%.

Q: With `CC(C)COC(=O)c1ccc2c(c1)/C(=C/Nc1ccc(S(N)(=O)=O)cc1)C(=O)N2` as the compound, how does the inhibition read?
A: The inhibition was -3.31%.

Q: How did the inhibition turn out when `Fc1ccc(-c2cc(-c3c[nH]nc3-c3ccccn3)ccn2)cc1` was run?
A: The inhibition was 4.09%.

Q: With `COC(=O)c1sc(-n2cnc3cc(OC)c(OC)cc32)cc1OCc1ccccc1C(F)(F)F` as the compound, how does the inhibition read?
A: The inhibition was 3.9%.

Q: How did the inhibition turn out when `Nc1ncc(-c2cccc(S(N)(=O)=O)c2)c2scc(-c3ccc(F)c(Cl)c3)c12` was run?
A: The inhibition was 2.58%.

Q: Which inhibition does the source give for `Fc1ccc(-c2nn3ncccc3c2-c2ccnc(Nc3ccc4c(c3)OCCO4)n2)cc1` here?
A: Its inhibition is 23.9%.

Q: Which inhibition does the source give for `COc1cc(Nc2nccc(Nc3ccc4c(C)n[nH]c4c3)n2)cc(OC)c1OC` here?
A: The inhibition was 0.39%.

Q: With `O=C(O[C@H]1CN[C@H](C#Cc2cc3ncnc(Nc4ccc(Cc5ccccc5)cc4)c3s2)C1)N1CCOCC1` as the compound, how does the inhibition read?
A: Its inhibition is 2.83%.

Q: How did the inhibition turn out when `Nc1nc(-c2ccc(F)cc2)c(-c2ccc3ncccc3n2)s1` was run?
A: Its inhibition is 4.7%.

Q: For `COc1ccc(-c2nn3ncccc3c2-c2ccnc(Nc3ccc4c(c3)OCCO4)n2)cc1`, which inhibition is on record?
A: Its inhibition is 0.17%.

Q: With `CNC(=O)c1cncc(/C=C/c2ccccc2Cl)c1` as the compound, how does the inhibition read?
A: The inhibition was 0.25%.

Q: `CCn1c(-c2nonc2N)nc2ccccc21` was tested. Which inhibition did it give?
A: The inhibition was 0.54%.

Q: How did the inhibition turn out when `N#Cc1c(NC(=O)CN2CCOCC2)sc2c1CCCC2` was run?
A: The inhibition was 4.84%.

Q: With `NS(=O)(=O)c1ccc(N/N=C2\C(=O)Nc3ccc4ncccc4c32)cc1` as the compound, how does the inhibition read?
A: Its inhibition is 1.94%.

Q: How did the inhibition turn out when `Nc1nc(-c2cccc(Cl)c2)c(-c2ccc3ncccc3n2)s1` was run?
A: Its inhibition is 6.72%.

Q: `c1ccc(-c2nc3n(c2-c2ccc4c(c2)OCO4)CCC3)nc1` was tested. Which inhibition did it give?
A: The inhibition was 0.57%.

Q: With `Cc1ccc(O)cc1Nc1ccnc2cc(-c3ccccn3)ccc12` as the compound, how does the inhibition read?
A: Its inhibition is 4.03%.

Q: `NS(=O)(=O)c1ccc(Nc2ncc(-c3ccccc3)o2)cc1` was tested. Which inhibition did it give?
A: The inhibition was 3.53%.

Q: For `COc1cccc(-n2ncc3c(N/N=C/c4ccc(F)cc4)ncnc32)c1`, which inhibition is on record?
A: Its inhibition is 3.39%.

Q: For `CCc1nn2ncccc2c1-c1ccnc(NC2CC2)n1`, which inhibition is on record?
A: The inhibition was 1.24%.

Q: With `COc1ccc(CNC(=O)c2ccc(-c3cc(-c4nnc(C)o4)ccc3C)cc2)cc1` as the compound, how does the inhibition read?
A: Its inhibition is 0.01%.

Q: How did the inhibition turn out when `CCCN(CCS(C)(=O)=O)Cc1ccc(-c2ccc3ncnc(Nc4ccc(OCc5cccc(F)c5)c(Cl)c4)c3c2)o1` was run?
A: Its inhibition is -1.08%.

Q: Which inhibition does the source give for `Cc1ccc2c(-c3ccnc(Nc4ccccc4)n3)c(-c3ccc(F)cc3)nn2n1` here?
A: Its inhibition is 7.8%.

Q: Which inhibition does the source give for `COc1cc(/C=N/Nc2ncnc3[nH]ncc23)ccc1O` here?
A: The inhibition was 3.84%.

Q: How did the inhibition turn out when `FC(F)(F)c1cccc(-c2nn3ncccc3c2-c2ccnc(Nc3ccc4c(c3)OCCO4)n2)c1` was run?
A: The inhibition was 1.54%.

Q: For `O=S(=O)(CCNCc1ccc(-c2ccc3ncnc(Nc4ccc(OCc5cccc(F)c5)c(Cl)c4)c3c2)o1)c1ccccc1`, which inhibition is on record?
A: The inhibition was 4.59%.

Q: For `CCn1c(-c2nonc2N)nc2c(C#CC(C)(C)O)ncc(OC3CCNCC3)c21`, which inhibition is on record?
A: Its inhibition is 2.65%.

Q: `COc1ccc2c(-c3ccnc(Nc4cccc(OC(F)(F)F)c4)n3)cnn2n1` was tested. Which inhibition did it give?
A: Its inhibition is 4.96%.

Q: Which inhibition does the source give for `CC(C)(CO)CNC(=O)c1ccc2c(c1)/C(=N/Nc1ccc(S(N)(=O)=O)cc1)C(=O)N2` here?
A: The inhibition was 1.31%.

Q: For `NC(=O)c1sc(-n2cnc3ccc(C(F)(F)F)cc32)cc1OCc1ccccc1Br`, which inhibition is on record?
A: Its inhibition is 1.35%.

Q: How did the inhibition turn out when `COC(=O)Nc1nc2ccc(Oc3ccc(NC(=O)Nc4cccc(Cl)c4)cc3)cc2[nH]1` was run?
A: The inhibition was 0.53%.

Q: For `CS(=O)(=O)CCNCc1ccc(-c2ccc3ncnc(Nc4ccc(OCc5ccccc5)c(C(F)(F)F)c4)c3c2)o1`, which inhibition is on record?
A: The inhibition was 3.19%.

Q: With `COc1ccc2[nH]c3c4[nH]c5ccc(OC)cc5c4c4c(c3c2c1)C(=O)NC4=O` as the compound, how does the inhibition read?
A: Its inhibition is 4.06%.
